# Results: the supplement of paper PMC8728848
# Many of the other results were omitted from the sample, so the strongest signals are more common in it than they were.
# What was measured:
# Experiment in all cases: glycan array binding signal (z-score within array); higher = stronger binding
# Details in all cases: glycan notation: IUPAC condensed, linker removed
# [1] = molecular target: Fuc(a1-2)Gal(b1-3)GlcNAc(b1-3)Gal(b1-4)Glc
# In short: (§1)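 Glycan array data came from 3228 arrays in the Consortium for Functional Glycomics database, and only arrays with an available protein sequence were kept. Glycan names were put into IUPAC-condensed notation, and columns mapping to the same glycan were averaged. The binding signal is a within-array Z-score, averaged across arrays of one protein sequence run at different concentrations or buffers and across linkers. A negative Z-score can be read as non-binding.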
# [2] = molecular target: Fuc(a1-2)Gal(b1-3)GlcNAc(b1-3)[Gal(b1-4)GlcNAc(b1-6)]Gal(b1-4)Glc
# In short: as §1
# [3] = molecular target: Fuc(a1-2)Gal(b1-4)GlcNAc(b1-2)[Fuc(a1-2)Gal(b1-4)GlcNAc(b1-4)]Man(a1-3)[Fuc(a1-2)Gal(b1-4)GlcNAc(b1-2)Man(a1-6)]Man(b1-4)GlcNAc(b1-4)GlcNAc
# In short: as §1
# [4] = molecular target: Fuc(a1-2)Gal6S(b1-4)Glc6S
# In short: as §1
# Fuc(a1-2)[Gal(a1-3)]Gal = molecular target: Fuc(a1-2)[Gal(a1-3)]Gal
# In short: as §1
# [5] = molecular target: Fuc(a1-2)[Gal(a1-3)]Gal(b1-3)GlcNAc
# In short: as §1
# [6] = molecular target: Fuc(a1-2)[GalNAc(a1-3)]Gal(b1-4)GlcNAc
# In short: as §1
# [7] = molecular target: Fuc(a1-2)[GalNAc(a1-3)]Gal(b1-4)GlcNAc(b1-3)GalNAc
# In short: as §1
# [8] = molecular target: Fuc(a1-2)[GalNAc(b1-3)]Gal
# In short: as §1
# [9] = molecular target: Fuc(a1-3)[Gal(b1-4)]GlcNAc(b1-4)Gal(b1-4)[Fuc(a1-3)]GlcNAc
# In short: as §1
# [10] = molecular target: Fuc(a1-3)[Gal(b1-4)]GlcNAc6S
# In short: as §1
# [11] = molecular target: Fuc(a1-3)[Gal3S(b1-4)]GlcNAc6S
# In short: as §1
# [12] = molecular target: Gal(a1-3)Gal(b1-3)[Fuc(a1-4)]GlcNAc(b1-2)Man(a1-3)[Gal(a1-3)Gal(b1-3)[Fuc(a1-4)]GlcNAc(b1-2)Man(a1-6)]Man(b1-4)GlcNAc(b1-4)GlcNAc
# In short: as §1
# Gal(a1-3)Gal(b1-4)GlcNAc = molecular target: Gal(a1-3)Gal(b1-4)GlcNAc
# In short: as §1
# [13] = molecular target: Gal(b1-3)GlcNAc(b1-3)Gal(b1-4)[Fuc(a1-3)]GlcNAc(b1-6)[Gal(b1-3)GlcNAc(b1-3)]Gal(b1-4)Glc
# In short: as §1
# [14] = molecular target: Gal(b1-3)[Neu5Ac(b2-6)]GalNAc
# In short: as §1
# [15] = molecular target: Gal(b1-4)GlcNAc(b1-2)Man(a1-3)[Gal(b1-4)GlcNAc(b1-2)Man(a1-6)]Man(b1-4)GlcNAc(b1-4)GlcNAc
# In short: as §1
# [16] = molecular target: Gal(b1-4)GlcNAc(b1-3)Gal(b1-4)GlcNAc(b1-2)Man(a1-3)[Gal(b1-4)GlcNAc(b1-3)Gal(b1-4)GlcNAc(b1-2)Man(a1-6)]Man(b1-4)GlcNAc(b1-4)[Fuc(a1-6)]GlcNAc
# In short: as §1
# [17] = molecular target: Gal(b1-4)GlcNAc(b1-6)[Gal(b1-4)GlcNAc(b1-3)]GalNAc
# In short: as §1
# Gal(b1-6)Gal = molecular target: Gal(b1-6)Gal
# In short: as §1
# Gal3S(b1-3)GlcNAc = molecular target: Gal3S(b1-3)GlcNAc
# In short: as §1
# Gal3S(b1-4)Glc = molecular target: Gal3S(b1-4)Glc
# In short: as §1
# Gal3S(b1-4)Glc6S = molecular target: Gal3S(b1-4)Glc6S
# In short: as §1
# Gal3S(b1-4)GlcNAc = molecular target: Gal3S(b1-4)GlcNAc
# In short: as §1
# Gal3S(b1-4)GlcNAc6S = molecular target: Gal3S(b1-4)GlcNAc6S
# In short: as §1
# [18] = molecular target: Gal3S(b1-4)[Fuc(a1-3)]GlcNAc6S
# In short: as §1
# GalNAc(a1-3)Gal = molecular target: GalNAc(a1-3)Gal
# In short: as §1
# GalNAc(b1-3)GalNAc = molecular target: GalNAc(b1-3)GalNAc
# In short: as §1
# GalNAc3S(b1-4)GlcNAc = molecular target: GalNAc3S(b1-4)GlcNAc
# In short: as §1
# Glc(b1-4)Glc = molecular target: Glc(b1-4)Glc
# In short: as §1
# [19] = molecular target: GlcNAc(a1-4)Gal(b1-3)GlcNAc
# In short: as §1
# [20] = molecular target: GlcNAc(b1-3)Gal(b1-4)GlcNAc(b1-3)Gal(b1-4)GlcNAc(b1-3)Gal(b1-4)GlcNAc(b1-2)[GlcNAc(b1-3)Gal(b1-4)GlcNAc(b1-3)Gal(b1-4)GlcNAc(b1-3)Gal(b1-4)GlcNAc(b1-6)]Man(a1-6)[GlcNAc(b1-3)Gal(b1-4)GlcNAc(b1-3)Gal(b1-4)GlcNAc(b1-3)Gal(b1-4)GlcNAc(b1-2)Man(a1-3)]Man(b1-4)GlcNAc(b1-4)[Fuc(a1-6)]GlcNAc
# In short: as §1
# [21] = molecular target: Man(a1-2)Man(a1-2)Man(a1-6)[Man(a1-3)]Man
# In short: as §1
# [22] = molecular target: Man(a1-2)Man(a1-3)[Man(a1-6)]Man(a1-6)[Man(a1-2)Man(a1-3)]Man(b1-4)GlcNAc(b1-4)GlcNAc
# In short: as §1
# [23] = molecular target: Neu5Ac(a2-3)Gal(b1-3)GalNAc(b1-4)[Neu5Ac(a2-8)Neu5Ac(a2-3)]Gal(b1-4)Glc
# In short: as §1
# [24] = molecular target: Neu5Ac(a2-3)Gal(b1-3)GlcNAc(b1-3)Gal(b1-3)GlcNAc
# In short: as §1
# [25] = molecular target: Neu5Ac(a2-3)Gal(b1-3)[GlcNAc(b1-6)]GalNAc
# In short: as §1
# [26] = molecular target: Neu5Ac(a2-3)Gal(b1-4)GlcNAc(b1-2)Man(a1-3)[Neu5Ac(a2-3)Gal(b1-4)GlcNAc(b1-2)Man(a1-6)]Man(b1-4)GlcNAc(b1-4)GlcNAc
# In short: as §1
# [27] = molecular target: Neu5Ac(a2-3)Gal(b1-4)GlcNAc(b1-3)Gal(b1-4)GlcNAc(b1-3)Gal(b1-4)GlcNAc
# In short: as §1
# [28] = molecular target: Neu5Ac(a2-3)Gal(b1-4)GlcNAc(b1-3)Gal(b1-4)GlcNAc(b1-3)[Neu5Ac(a2-3)Gal(b1-4)GlcNAc(b1-3)Gal(b1-4)GlcNAc(b1-6)]GalNAc
# In short: as §1
# [29] = molecular target: Neu5Ac(a2-3)Gal(b1-4)[Fuc(a1-3)]GlcNAc6S
# In short: as §1
# [30] = molecular target: Neu5Ac(a2-6)Gal(b1-4)GlcNAc(b1-3)Gal(b1-4)GlcNAc(b1-3)[Neu5Ac(a2-6)Gal(b1-4)GlcNAc(b1-3)Gal(b1-4)GlcNAc(b1-6)]GalNAc
# In short: as §1
# Neu5Ac(a2-6)GalNAc = molecular target: Neu5Ac(a2-6)GalNAc
# In short: as §1
# [31] = molecular target: Neu5Ac(a2-8)Neu5Ac(a2-3)Gal(b1-4)GlcNAc
# In short: as §1
# [32] = molecular target: Neu5Ac(a2-8)Neu5Ac(a2-8)Neu5Ac(a2-3)[GalNAc(b1-4)]Gal(b1-4)Glc
# In short: as §1
# [33] = molecular target: Neu5Gc(a2-3)Gal(b1-4)GlcNAc(b1-3)Gal(b1-4)GlcNAc(b1-2)Man(a1-3)[Neu5Gc(a2-3)Gal(b1-4)GlcNAc(b1-3)Gal(b1-4)GlcNAc(b1-2)Man(a1-6)]Man(b1-4)GlcNAc(b1-4)GlcNAc
# In short: as §1
# [34] = molecular target: Neu5Gc(a2-8)Neu5Gc(a2-3)Gal(b1-4)GlcNAc
# In short: as §1
# [35] = molecular target: Neu5Gc(a2-8)Neu5Gc(a2-3)Gal(b1-4)GlcNAc(b1-3)Gal(b1-4)GlcNAc
# In short: as §1
binder,measurement,setting,value
"MAA (Maackia amurensis), P0DKL3 (protein) MATSNSKPTQVLLATFLTFFFLLLNNVNSSDELSFTINNFVPNEADLLFQGEASVSSTGVLQLTRVENGQPQKYSVGRALYAAPVRIWDNTTGSVASFSTSFTFVVKAPNPDITSDGLAFYLAPPDSQIPSGSVSKYLGLFNNSNSDSSNQIVAVELDTYFAHSYDPWDPNYRHIGIDVNGIESIKTVQWDWINGGVAFATITYLAPNKTLIASLVYPSNQTTFSVAASVDLKEILPEWVRVGFSAATGYPTEVETHDVLSWSFTSTLEANCDAATENNVHIARYTA",glycan array binding signal (z-score),[1],-0.221
same,glycan array binding signal (z-score),[2],-0.262
same,glycan array binding signal (z-score),[3],-0.059
same,glycan array binding signal (z-score),[4],-0.191
same,glycan array binding signal (z-score),Fuc(a1-2)[Gal(a1-3)]Gal,-0.152
same,glycan array binding signal (z-score),[5],-0.153
same,glycan array binding signal (z-score),[6],-0.228
same,glycan array binding signal (z-score),[7],-0.128
same,glycan array binding signal (z-score),[8],-0.178
same,glycan array binding signal (z-score),[9],-0.094
same,glycan array binding signal (z-score),[10],-0.2
same,glycan array binding signal (z-score),[11],2.89
same,glycan array binding signal (z-score),[12],0.162
same,glycan array binding signal (z-score),Gal(a1-3)Gal(b1-4)GlcNAc,-0.243
same,glycan array binding signal (z-score),[13],-0.145
same,glycan array binding signal (z-score),[14],-0.219
same,glycan array binding signal (z-score),[15],-0.204
same,glycan array binding signal (z-score),[16],0.122
same,glycan array binding signal (z-score),[17],-0.204
same,glycan array binding signal (z-score),Gal(b1-6)Gal,-0.212
same,glycan array binding signal (z-score),Gal3S(b1-3)GlcNAc,1.5
same,glycan array binding signal (z-score),Gal3S(b1-4)Glc,5.2
same,glycan array binding signal (z-score),Gal3S(b1-4)Glc6S,6.87
same,glycan array binding signal (z-score),Gal3S(b1-4)GlcNAc,6.25
same,glycan array binding signal (z-score),Gal3S(b1-4)GlcNAc6S,4.71
same,glycan array binding signal (z-score),[18],7.75
same,glycan array binding signal (z-score),GalNAc(a1-3)Gal,-0.197
same,glycan array binding signal (z-score),GalNAc(b1-3)GalNAc,-0.186
same,glycan array binding signal (z-score),GalNAc3S(b1-4)GlcNAc,2.31
same,glycan array binding signal (z-score),Glc(b1-4)Glc,-0.161
same,glycan array binding signal (z-score),[19],-0.226
same,glycan array binding signal (z-score),[20],0.282
same,glycan array binding signal (z-score),[21],-0.236
same,glycan array binding signal (z-score),[22],-0.2
same,glycan array binding signal (z-score),[23],-0.163
same,glycan array binding signal (z-score),[24],-0.173
same,glycan array binding signal (z-score),[25],-0.229
same,glycan array binding signal (z-score),[26],1.17
same,glycan array binding signal (z-score),[27],1.27
same,glycan array binding signal (z-score),[28],1.22
same,glycan array binding signal (z-score),[29],-0.236
same,glycan array binding signal (z-score),[30],0.454
same,glycan array binding signal (z-score),Neu5Ac(a2-6)GalNAc,-0.257
same,glycan array binding signal (z-score),[31],0.479
same,glycan array binding signal (z-score),[32],-0.155
same,glycan array binding signal (z-score),[33],2.07
same,glycan array binding signal (z-score),[34],0.744
same,glycan array binding signal (z-score),[35],1.13
